# In PubChem BioAssay (NCATS):
# Inconclusive results are not listed. A call without a number means that no potency is given here. Unmarked numbers belong to inactive results. The source made the active and inactive calls. Unless noted, the call rests on the fitted dose curve; in most records, active means well fitted curve in the direction sought with a large enough effect; inconclusive means small, poorly fitted or top-dose-only effect, or another doubt; inactive means no such curve, though single readings can be large; an effect the other way counts as inactive or inconclusive.
# Legend:
# [1] = biological target: Voltage-gated inwardly rectifying potassium channel KCNH2 (Homo sapiens) (UniProt Q12809); experiment: qHTS Assay for Small Molecule Inhibitors of the Human hERG Channel Activity (AID 588834);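 further: lower thallium flux fluorescence means stronger hERG block; nearly all actives have a fitted effect of over 50% in size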; further: potency means the concentration at half of the fitted maximal effect
# How it was run: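 hERG block measured as reduced thallium-dye (FluxOR) fluorescence after stimulation buffer addition, read over 2 min. Cells were hERG-BacMam-transduced U2OS exposed to compound ~10 min […]; concentration-response fitted with Hill equation for AC50.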
# [2] = S16 Schwann cell viability assay (CellTiter-Glo assay) (AID 624031);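 further: native untransfected S16 rat Schwann cells; cellular ATP luminescence as a viability measure; series mostly up to about 58 µM; nearly all actives have a fitted effect of over 70% in size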
# How it was run: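 Cells were seeded at 500-750 per well in phenol red-free DMEM with 10% FBS and left overnight. Compounds or DMSO were pinned in, incubation ran 24 h at 37 °C/5% CO2, then CellTiter-Glo reagent was added and luminescence measured.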
# [3] = S16 Schwann cell PMP22 intronic element firefly luciferase assay (AID 624032); further: nearly all actives have a fitted effect of over 30% in size; further: potency means the concentration at half of the fitted maximal effect
# How it was run: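 Rat S16 Schwann cells stably carrying a PMP22 intronic element-driven Fluc reporter were seeded overnight, then exposed to compounds for 24 h at 37 °C. Luminescence was normalized to PTC124 (positive control) and DMSO (0% activity).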
# [4] = S16 Schwann cell PMP22 intronic element beta-lactamase assay (AID 624044; calls by dose curve; further: nearly all actives have a fitted effect of over 15% in size; further: potency means the concentration at half of the fitted maximal effect)
# How it was run: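 Beta-lactamase reporter under a PMP22 intronic regulatory element in stable S16 rat Schwann cells; 24 h compound exposure. 460 nm blue signal normalized between DMSO (0%) and potassium clavulanate, with 535 nm FRET tracking viability; curves classed by r2 and response.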
# [5] = biological target: Thyroid hormone receptor beta (Homo sapiens) (UniProt P10828); experiment: qHTS assay for small molecule antagonists of thyroid hormone receptor beta signaling (AID 588547; active means well fitted inhibition curve with a large enough effect in the signal ratio, with a control signal flat, not every such curve was filed as active; the % refers to the signal ratio;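 further: cells stimulated with 0.4 nM T3 agonist during compound exposure; series mostly up to about 77 µM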); conditions: TR-UAS-bla HEK293, beta-lactamase ratio, antagonist mode, 18 h
# How it was run: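 TR-UAS-bla GripTite HEK293 cells in 2% charcoal/dextran FBS medium were preincubated 4 h at 37 C, given compound (0.59 nM to 92 uM) plus 0.4 nM T3 (final) for 18 h, then CCF4 for 2 h at RT; Hill fit gave IC50.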
# Chain of Voltage-gated inwardly rectifying potassium channel KCNH2 (Homo sapiens) (Q12809 whole entry, looked up): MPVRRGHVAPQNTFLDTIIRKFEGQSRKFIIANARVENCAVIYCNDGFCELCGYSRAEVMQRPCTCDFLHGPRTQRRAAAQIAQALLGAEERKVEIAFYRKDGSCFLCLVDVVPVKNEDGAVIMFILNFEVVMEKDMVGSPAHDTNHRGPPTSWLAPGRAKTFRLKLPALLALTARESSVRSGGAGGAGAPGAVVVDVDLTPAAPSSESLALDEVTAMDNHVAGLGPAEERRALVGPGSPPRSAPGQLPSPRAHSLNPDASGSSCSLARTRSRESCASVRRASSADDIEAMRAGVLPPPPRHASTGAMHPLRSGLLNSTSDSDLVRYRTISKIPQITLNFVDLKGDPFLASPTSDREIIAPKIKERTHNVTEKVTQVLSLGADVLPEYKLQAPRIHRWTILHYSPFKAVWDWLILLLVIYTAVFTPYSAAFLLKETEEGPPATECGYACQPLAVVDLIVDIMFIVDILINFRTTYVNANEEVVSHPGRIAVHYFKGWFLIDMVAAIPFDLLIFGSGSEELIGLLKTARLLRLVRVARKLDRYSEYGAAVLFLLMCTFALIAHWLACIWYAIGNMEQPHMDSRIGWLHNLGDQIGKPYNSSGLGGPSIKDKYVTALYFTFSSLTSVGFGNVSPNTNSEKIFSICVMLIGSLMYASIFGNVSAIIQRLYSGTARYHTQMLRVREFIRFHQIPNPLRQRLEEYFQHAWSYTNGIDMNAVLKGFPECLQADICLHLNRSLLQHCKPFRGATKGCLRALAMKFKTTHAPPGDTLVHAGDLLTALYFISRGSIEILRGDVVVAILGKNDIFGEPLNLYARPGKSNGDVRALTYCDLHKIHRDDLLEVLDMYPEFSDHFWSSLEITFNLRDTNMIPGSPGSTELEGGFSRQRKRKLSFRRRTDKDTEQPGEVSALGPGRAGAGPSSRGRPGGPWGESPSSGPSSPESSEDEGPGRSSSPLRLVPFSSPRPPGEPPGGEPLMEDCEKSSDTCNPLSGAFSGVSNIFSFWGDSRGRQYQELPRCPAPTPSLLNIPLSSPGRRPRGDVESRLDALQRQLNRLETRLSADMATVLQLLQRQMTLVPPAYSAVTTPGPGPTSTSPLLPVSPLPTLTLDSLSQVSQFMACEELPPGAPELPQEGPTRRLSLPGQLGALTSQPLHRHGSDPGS
# Chain of Thyroid hormone receptor beta (Homo sapiens) (P10828 whole entry, looked up): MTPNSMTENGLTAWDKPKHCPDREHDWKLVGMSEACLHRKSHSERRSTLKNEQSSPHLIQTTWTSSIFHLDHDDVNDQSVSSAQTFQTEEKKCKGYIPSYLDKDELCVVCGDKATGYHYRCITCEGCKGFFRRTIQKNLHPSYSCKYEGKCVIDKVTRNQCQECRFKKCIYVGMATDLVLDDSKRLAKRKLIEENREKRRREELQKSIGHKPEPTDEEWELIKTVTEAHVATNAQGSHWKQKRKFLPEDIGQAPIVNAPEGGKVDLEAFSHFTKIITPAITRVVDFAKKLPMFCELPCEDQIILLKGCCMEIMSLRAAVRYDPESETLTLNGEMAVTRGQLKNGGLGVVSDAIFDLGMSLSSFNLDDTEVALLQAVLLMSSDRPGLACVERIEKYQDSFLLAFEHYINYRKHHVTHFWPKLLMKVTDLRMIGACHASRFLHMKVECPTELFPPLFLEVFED
structure (smiles),measurement,setting,value
COc1c(N2C[C@@H]3CCCN[C@H]3C2)c(F)cc2c(=O)c(C(=O)O)cn(C3CC3)c12,Potency,[1],inactive
same,outcome,[2],inactive
same,Potency,[3],inactive
COC(=O)C[C@](O)(CCCC(C)(C)O)C(=O)O[C@@H]1C(OC)=C[C@]23CCCN2CCc2cc4c(cc2[C@H]13)OCO4,Potency,[1],inactive
same,outcome,[2],inactive
Nc1ccn([C@@H]2O[C@H](CO)[C@H](O)C2(F)F)c(=O)n1,Potency,[1],inactive
same,Potency,[3],inactive
same,Potency,[4],0.562 µM (active)
COC(=O)C1=C(C)NC(C)=C(C(=O)OCCN2CCN(C(c3ccccc3)c3ccccc3)CC2)C1c1cccc([N+](=O)[O-])c1 (configuration not stated),Potency,[1],3.98 µM (active)
O=c1[nH]c(=O)n(C2CCCO2)cc1F (configuration not stated),outcome,[2],inactive
same,Potency,[3],inactive
same,Potency,[4],inactive
CC[C@H]1CN2CCc3cc(OC)c(OC)cc3[C@H]2C[C@@H]1C[C@@H]1NCCc2cc(OC)c(OC)cc21,outcome,[2],inactive
COc1ccc(CC2c3cc(OC)c(OC)cc3CC[N+]2(C)CCC(=O)OCCCCCOC(=O)CC[N+]2(C)CCc3cc(OC)c(OC)cc3C2Cc2ccc(OC)c(OC)c2)cc1OC (configuration not stated),Potency,[1],inactive
O=C(O)CCCc1c[nH]c2ccccc12,activity change % (negative = inhibition),[5],3.26%
CN[C@H]1CCc2cc(OC)c(OC)c(OC)c2-c2ccc(OC)c(=O)cc21,Potency,[1],inactive
CCC1=C[C@@H]2CN(C1)Cc1c([nH]c3ccccc13)[C@@](C(=O)OC)(c1cc3c(cc1OC)N(C)[C@@H]1[C@@](O)(C(=O)OC)[C@H](OC(C)=O)[C@]4(CC)C=CCN5CC[C@]31[C@@H]54)C2,outcome,[2],inactive
same,Potency,[3],0.907 µM (active)
Nc1ccc(S(=O)(=O)Nc2ncccn2)cc1,Potency,[1],inactive
same,outcome,[2],inactive
same,Potency,[3],6.91 µM (active)
same,Potency,[4],inactive
